# According to ChEMBL document CHEMBL2218924, “A broad activity screen in support of a chemogenomic map for kinase signalling research and drug discovery” (Biochem J, 2013):
# Key:
# [1] = biological target: Tyrosine-protein kinase SYK (Homo sapiens) (UniProt P43405); conditions: at 10 µM
# [2] = biological target: T1, Mitogen-activated protein kinase kinase kinase 7 (Homo sapiens) (UniProt O43318); conditions: at 1 µM
# T1 sequence (whole entry): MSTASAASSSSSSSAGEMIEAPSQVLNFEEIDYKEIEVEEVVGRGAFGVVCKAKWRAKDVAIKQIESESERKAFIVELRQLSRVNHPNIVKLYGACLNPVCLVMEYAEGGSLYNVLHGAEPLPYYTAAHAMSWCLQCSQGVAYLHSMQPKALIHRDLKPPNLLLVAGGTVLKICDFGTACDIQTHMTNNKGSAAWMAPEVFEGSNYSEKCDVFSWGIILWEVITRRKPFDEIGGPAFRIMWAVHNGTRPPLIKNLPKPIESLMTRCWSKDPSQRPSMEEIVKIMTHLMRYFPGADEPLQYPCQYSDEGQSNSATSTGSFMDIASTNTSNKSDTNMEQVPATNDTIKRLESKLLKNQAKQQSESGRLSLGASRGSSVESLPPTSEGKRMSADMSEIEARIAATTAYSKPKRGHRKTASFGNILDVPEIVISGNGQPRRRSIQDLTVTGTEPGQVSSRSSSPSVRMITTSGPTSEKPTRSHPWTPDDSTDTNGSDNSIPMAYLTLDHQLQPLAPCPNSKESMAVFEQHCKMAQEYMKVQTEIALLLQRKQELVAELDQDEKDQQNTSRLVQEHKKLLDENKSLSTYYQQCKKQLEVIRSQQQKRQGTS
# [3] = biological target: T1, Mitogen-activated protein kinase kinase kinase 7 (Homo sapiens); conditions: at 10 µM
# [4] = biological target: T2, Serine/threonine-protein kinase TAO1 (Homo sapiens) (UniProt Q7L7X3); conditions: at 1 µM
# T2 sequence (whole entry): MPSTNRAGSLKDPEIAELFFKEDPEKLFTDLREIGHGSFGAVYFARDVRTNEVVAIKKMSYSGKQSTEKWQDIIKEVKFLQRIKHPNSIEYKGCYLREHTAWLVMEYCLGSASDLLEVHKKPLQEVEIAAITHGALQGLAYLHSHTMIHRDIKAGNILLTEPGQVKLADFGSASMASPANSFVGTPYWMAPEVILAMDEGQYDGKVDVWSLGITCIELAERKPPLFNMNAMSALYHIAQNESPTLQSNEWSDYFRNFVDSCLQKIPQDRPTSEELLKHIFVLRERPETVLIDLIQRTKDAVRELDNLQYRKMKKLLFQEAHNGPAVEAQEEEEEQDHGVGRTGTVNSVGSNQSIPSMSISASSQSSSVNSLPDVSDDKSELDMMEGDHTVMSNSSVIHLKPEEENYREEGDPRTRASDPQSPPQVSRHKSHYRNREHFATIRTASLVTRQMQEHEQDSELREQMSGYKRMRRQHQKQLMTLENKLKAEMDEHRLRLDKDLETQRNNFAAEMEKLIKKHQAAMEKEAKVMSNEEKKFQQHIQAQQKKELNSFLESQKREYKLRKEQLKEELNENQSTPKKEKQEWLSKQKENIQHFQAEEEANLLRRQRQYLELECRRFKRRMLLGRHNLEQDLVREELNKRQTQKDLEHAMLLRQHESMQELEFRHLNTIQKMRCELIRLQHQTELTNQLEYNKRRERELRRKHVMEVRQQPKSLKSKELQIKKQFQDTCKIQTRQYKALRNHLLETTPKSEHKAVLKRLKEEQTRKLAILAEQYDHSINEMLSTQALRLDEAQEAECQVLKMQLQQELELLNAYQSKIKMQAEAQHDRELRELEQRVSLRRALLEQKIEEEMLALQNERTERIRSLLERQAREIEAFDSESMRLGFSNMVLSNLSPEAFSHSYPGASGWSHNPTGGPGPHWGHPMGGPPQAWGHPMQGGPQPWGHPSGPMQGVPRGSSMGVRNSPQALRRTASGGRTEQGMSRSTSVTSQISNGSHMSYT
# [5] = biological target: T2, Serine/threonine-protein kinase TAO1 (Homo sapiens); conditions: at 10 µM
# [6] = biological target: T3, Serine/threonine-protein kinase TAO2 (Homo sapiens) (UniProt Q9UL54); conditions: at 1 µM
# T3 sequence (whole entry): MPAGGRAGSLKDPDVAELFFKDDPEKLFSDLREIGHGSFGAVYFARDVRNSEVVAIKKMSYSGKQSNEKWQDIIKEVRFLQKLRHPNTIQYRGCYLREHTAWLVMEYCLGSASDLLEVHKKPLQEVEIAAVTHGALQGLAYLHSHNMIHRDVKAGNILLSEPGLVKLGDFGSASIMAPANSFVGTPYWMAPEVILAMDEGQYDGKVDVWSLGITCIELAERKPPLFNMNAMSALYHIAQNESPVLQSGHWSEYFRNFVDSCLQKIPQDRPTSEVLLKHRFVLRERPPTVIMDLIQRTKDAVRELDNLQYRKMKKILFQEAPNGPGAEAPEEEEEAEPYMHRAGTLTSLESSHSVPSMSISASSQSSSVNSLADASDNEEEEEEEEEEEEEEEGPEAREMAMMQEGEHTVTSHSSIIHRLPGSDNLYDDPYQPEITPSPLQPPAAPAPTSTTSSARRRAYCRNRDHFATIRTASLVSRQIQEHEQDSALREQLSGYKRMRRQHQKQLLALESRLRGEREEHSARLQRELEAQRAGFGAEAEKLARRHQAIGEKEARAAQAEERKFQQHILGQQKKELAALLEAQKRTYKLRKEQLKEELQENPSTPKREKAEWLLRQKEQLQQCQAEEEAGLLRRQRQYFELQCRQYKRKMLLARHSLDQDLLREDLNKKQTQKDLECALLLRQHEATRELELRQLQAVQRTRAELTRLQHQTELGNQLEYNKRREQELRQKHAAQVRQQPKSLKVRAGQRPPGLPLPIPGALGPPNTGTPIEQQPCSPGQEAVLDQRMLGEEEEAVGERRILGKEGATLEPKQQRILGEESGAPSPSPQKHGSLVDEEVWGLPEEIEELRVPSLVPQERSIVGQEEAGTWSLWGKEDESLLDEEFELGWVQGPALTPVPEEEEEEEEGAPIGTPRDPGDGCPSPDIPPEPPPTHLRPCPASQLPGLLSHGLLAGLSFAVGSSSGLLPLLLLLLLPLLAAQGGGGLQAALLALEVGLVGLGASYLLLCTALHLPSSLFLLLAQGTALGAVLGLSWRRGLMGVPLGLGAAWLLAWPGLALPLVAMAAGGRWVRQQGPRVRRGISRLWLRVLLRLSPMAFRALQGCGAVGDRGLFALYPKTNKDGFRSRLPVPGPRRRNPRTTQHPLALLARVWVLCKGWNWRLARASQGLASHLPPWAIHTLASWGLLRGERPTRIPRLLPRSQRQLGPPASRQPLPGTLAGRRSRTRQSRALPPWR
# [7] = biological target: T3, Serine/threonine-protein kinase TAO2 (Homo sapiens); conditions: at 10 µM
# [8] = biological target: T4, Serine/threonine-protein kinase TAO3 (Homo sapiens) (UniProt Q9H2K8); conditions: at 1 µM
# T4 sequence (whole entry): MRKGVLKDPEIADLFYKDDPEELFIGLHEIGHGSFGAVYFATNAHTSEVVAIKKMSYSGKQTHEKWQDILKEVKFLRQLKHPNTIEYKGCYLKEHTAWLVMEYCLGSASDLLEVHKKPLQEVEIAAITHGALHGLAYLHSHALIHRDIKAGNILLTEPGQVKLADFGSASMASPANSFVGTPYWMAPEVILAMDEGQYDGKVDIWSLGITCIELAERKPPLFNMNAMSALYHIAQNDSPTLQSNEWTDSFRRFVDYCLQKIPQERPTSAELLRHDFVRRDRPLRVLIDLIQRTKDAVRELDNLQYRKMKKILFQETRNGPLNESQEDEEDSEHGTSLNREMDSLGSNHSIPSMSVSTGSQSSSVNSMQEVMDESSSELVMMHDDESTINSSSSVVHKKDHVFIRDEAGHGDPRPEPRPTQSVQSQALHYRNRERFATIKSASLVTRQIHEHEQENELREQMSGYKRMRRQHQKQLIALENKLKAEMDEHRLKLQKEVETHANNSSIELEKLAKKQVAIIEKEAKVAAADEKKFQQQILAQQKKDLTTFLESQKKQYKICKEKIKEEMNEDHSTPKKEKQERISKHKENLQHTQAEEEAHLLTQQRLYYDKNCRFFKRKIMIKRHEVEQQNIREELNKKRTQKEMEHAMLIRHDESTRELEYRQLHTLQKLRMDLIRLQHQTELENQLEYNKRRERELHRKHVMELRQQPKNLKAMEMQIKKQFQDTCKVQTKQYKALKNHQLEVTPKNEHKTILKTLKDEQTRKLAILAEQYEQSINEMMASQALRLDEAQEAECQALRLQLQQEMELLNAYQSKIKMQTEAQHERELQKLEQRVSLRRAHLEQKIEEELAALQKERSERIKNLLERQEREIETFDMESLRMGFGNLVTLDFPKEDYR
# [9] = biological target: T4, Serine/threonine-protein kinase TAO3 (Homo sapiens); conditions: at 10 µM
# [10] = biological target: T5, Serine/threonine-protein kinase TBK1 (Homo sapiens) (UniProt Q9UHD2); conditions: at 1 µM
# T5 sequence (whole entry): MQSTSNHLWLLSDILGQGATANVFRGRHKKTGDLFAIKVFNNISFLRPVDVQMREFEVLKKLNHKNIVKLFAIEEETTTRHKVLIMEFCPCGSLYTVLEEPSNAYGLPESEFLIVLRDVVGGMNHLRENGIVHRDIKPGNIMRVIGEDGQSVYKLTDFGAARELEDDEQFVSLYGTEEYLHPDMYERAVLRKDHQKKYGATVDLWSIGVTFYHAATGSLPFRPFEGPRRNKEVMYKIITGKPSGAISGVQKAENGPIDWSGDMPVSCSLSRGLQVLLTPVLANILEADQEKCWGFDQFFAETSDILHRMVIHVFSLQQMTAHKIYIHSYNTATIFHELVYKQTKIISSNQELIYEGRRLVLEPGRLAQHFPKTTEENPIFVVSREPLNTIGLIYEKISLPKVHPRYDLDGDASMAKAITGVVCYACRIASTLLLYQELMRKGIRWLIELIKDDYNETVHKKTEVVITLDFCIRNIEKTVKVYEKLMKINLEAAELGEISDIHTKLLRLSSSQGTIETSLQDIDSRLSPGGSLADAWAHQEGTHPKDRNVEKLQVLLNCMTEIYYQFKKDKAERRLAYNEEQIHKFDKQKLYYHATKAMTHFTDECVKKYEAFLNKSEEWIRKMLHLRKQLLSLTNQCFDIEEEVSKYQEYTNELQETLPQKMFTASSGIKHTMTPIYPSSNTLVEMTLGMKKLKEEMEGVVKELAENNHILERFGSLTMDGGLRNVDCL
SMILES,residual activity [1] [%],residual activity [2] [%],residual activity [3] [%],residual activity [4] [%],residual activity [5] [%],residual activity [6] [%],residual activity [7] [%],residual activity [8] [%],residual activity [9] [%],residual activity [10] [%]
CN(C)c1ccc(/C=C2\C(=O)Nc3ccccc32)cc1,91,100,81,113,90,99,89,100,91,81
COc1ccc(C(=O)Nc2sc3c(c2C(N)=O)CCCC3)cc1OC,89,86,86,97,86,92,83,91,93,72
O=C1Nc2ccc(Br)cc2/C1=C\c1cc2c([nH]1)CCCC2,100,,,104,98,111,,,,59
c1ccc2c(-c3ccncc3)c[nH]c2c1,92,85,85,100,66,,85,98,72,65
O=c1cc(-c2cccc3c2Sc2ccccc2S3)oc(N2CCOCC2)c1,90,101,89,107,80,93,90,94,82,99
Nc1nc(Nc2ccc(S(N)(=O)=O)cc2)nn1C(=S)Nc1c(F)cccc1F,3,9,2,0,1,2,3,0,2,-1
Cc1cccc(-c2[nH]c(C(C)(C)C)nc2-c2ccc3c(c2)OCO3)n1,,89,90,103,98,,90,101,102,73
CO[C@@H]1[C@H](N(C)C(=O)c2ccccc2)C[C@H]2O[C@]1(C)n1c3ccccc3c3c4c(c5c6ccccc6n2c5c31)C(=O)NC4,3,,,50,17,83,47,42,29,2
